# Screening results deposited in PubChem by National Center for Advancing Translational Sciences (NCATS).
# D1 potentiator: potentiators of human D1 dopamine receptor. P21728. AID 504651. potentiation, % at 10 µM. HEK293 TREx D1 cells, calcium flux, dopamine EC20 potentiation. 360,000 compounds, 0.036% hits; in the data active means potentiation above about 30%; further: 0% is about no effect
# Target sequence (P21728 whole entry, looked up): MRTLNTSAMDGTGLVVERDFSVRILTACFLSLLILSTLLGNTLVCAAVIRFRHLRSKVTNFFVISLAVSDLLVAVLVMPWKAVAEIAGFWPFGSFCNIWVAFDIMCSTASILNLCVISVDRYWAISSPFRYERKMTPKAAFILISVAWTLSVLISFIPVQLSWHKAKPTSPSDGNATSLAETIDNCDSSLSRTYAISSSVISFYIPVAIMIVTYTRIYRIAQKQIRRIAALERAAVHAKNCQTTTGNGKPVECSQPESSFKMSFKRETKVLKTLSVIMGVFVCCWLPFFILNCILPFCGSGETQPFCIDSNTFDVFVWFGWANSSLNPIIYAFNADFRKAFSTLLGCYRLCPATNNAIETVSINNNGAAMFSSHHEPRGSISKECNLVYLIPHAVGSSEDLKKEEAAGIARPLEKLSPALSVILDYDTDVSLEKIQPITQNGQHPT
# D1 ag: activates the human D1 dopamine receptor; P21728; HEK293 T-REx D1 cells, calcium flux, agonist mode; activation, % at 2 µM; 360,000 compounds, 1% hits; AID 504660; in the data active means activation above about 30%; further: 0% is about no effect
#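 Agonism was scored from calcium flux recorded over 180 s (1 read/s) after pintool compound addition, following a 10-cycle baseline. Cells were inducible force-coupled HEK293 TREx D1, plated overnight at 30 C and loaded with no-wash calcium dye.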
# BCR signal inh: chronic active BCR signaling inhibition. ABC-DLBCL IkBa-CBG/CBR reporter, luminescence ratio, 4 h. Potency, µM (series often up to 46.1 µM), for the others: at the top dose activity change, negative = inhibition, usual class: inhibitors. 340,000 compounds, 0.05% hits. AID 493014; active means well fitted inhibition curve with a large enough effect in the signal ratio, with a control signal flat, not every such curve was filed as active; inconclusive means small, poorly fitted or top-dose-only effect, or effect the other way, or a change in a side signal; the % refers to the signal ratio;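 further: potency means the concentration at half of the fitted maximal effect; plate controls were basal doxycycline-induced cells for no effect and cells given 10 µM MG132 for full effect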
#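 Compounds up to 46 uM were incubated four hours with TMD8 cells whose green CBG68 luciferase is fused to IkappaBalpha; red CBR luminescence normalised the signal, and concentration-effect curves were fitted to fusion, red and ratio data.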
# DRD3 agonist: activates the human D3 dopamine receptor | P35462 | D3R DiscoveRx beta-arrestin cells, luminescence, 90 min | max activation, % | 410,000 compounds, 0.58% hits; in the data active means max activation above about 30%; further: 0% is about no effect
#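 Agonist mode: compounds and dopamine controls were applied to plated cells for 90 min at 37 degrees C after an overnight attachment at 1500 cells/well. Luminescent read-out followed 30 - 60 minutes at room temperature with DiscoveRx detection reagent.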
# D1 antag: blocks dopamine activation of the human D1 receptor | P21728 | HEK293 TREx D1 cells, calcium flux, dopamine EC80; stronger effect = lower value | activity change, negative = inhibition, % at 10 µM | 360,000 compounds, 3.2% hits | AID 504652; in the data active means activity change below about -30%; further: on the % scale 0 is the no-effect control and ±100 the full control effect
#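 Tetracycline-induced HEK293 Trex D1 cells, force-coupled to calcium, dye-loaded; compounds added and read 180 s, then EC80 dopamine added and calcium flux tracked kinetically another 180 s.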
# D3 antag: D3 dopamine receptor (human) antagonism | P35462 | D3R cells, DiscoveRx beta-arrestin luminescence, antagonist mode; stronger effect = lower value | max response, negative = inhibition, % | 360,000 compounds, 2.5% hits | AID 652054; in the data active means max response below about -50%; inconclusive means no clear call, values can overlap the other calls; further: on the % scale 0 is the no-effect control and ±100 the full control effect
#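 Cells expressing the human receptor were seeded at 1500 cells/well, incubated overnight at 37 degrees C in 5% CO2, then exposed to library compounds with dopamine controls for 90 minutes at 37 degrees C before luminescent detection.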
# The depositor's hits bear a star; ? = inconclusive; · = not tested or not shown. A selection: hits, their analogues and other compounds. The true share with any hit is near 6%.
SMILES,D1 potentiator,D1 ag,BCR signal inh,DRD3 agonist,D1 antag,D3 antag
CCNC(=O)C1(C)CCN(Cc2ccc(C(F)(F)F)cc2)C1 (stereo not given),·,·,·,3,·,-5
CC1=C[C@H](O)CC(C)(C)[C@H]1/C=C/C(C)=C/C=C/C(C)=C/C=C/C=C(C)/C=C/C=C(C)/C=C/C1=C(C)C[C@@H](O)CC1(C)C,·,·,·,-1,·,·
Cn1cc(CN(C(=O)Nc2ccccc2)C2CCCCC2)c2ccccc21,0,-1,·,-10,10,·
CN(Cc1ccccc1)C(=O)c1cccc(NC(=O)Cc2ccc(NC(=O)C3CCCN(C(=O)C4CCC4)C3)cc2)c1 (stereo not given),·,·,·,6,·,25
Cn1c(CNS(=O)(=O)c2ccc(F)cc2)n[nH]c1=S,-1,2,-11%,1,3,-9
Cc1ccc(S(=O)(=O)N(C)c2ccc(C(=O)Nc3cccc(C)n3)cc2)cc1,-6,7,4%,2,-21,2
Cc1ccc(C)c(S(=O)(=O)Nc2ccc(C(=O)N3CCOCC3)cc2)c1,·,·,·,-2,·,-51*
COc1ccc(C(=O)N(Cc2ccccc2)c2cccc(C)c2)cc1,1,10,11%,4,1,1
O=C(CN1C(=O)NC2(CCCCC2)C1=O)Nc1cc(C(F)(F)F)ccc1N1CCCC1,-5,3,-7%,2,9,14
COC1=CC(=O)c2c(ccc3ncnc(N)c23)C1=O,·,·,·,-12,·,-65*
COc1ccc(CNC(=O)CN(C)Cc2ccccc2F)cc1OC,0,2,0%,10,-36*,0
COc1ccc(C(C)NC(=O)C23CC4CC(CC(C4)C2)C3)cc1OC (stereo not given),12,0,-4%,3,2,-4
O=S(=O)(c1c(F)cccc1F)N1CCN(S(=O)(=O)c2c(F)cccc2F)CC1,0,1,·,·,-30*,·
CC1=NOC(=O)/C1=C\c1ccc(-c2cc(Cl)ccc2Cl)o1,-2,-1,12%,-6,6,-63*
COc1ccc(-c2cc(C(F)(F)F)c(C#N)c(SCC(=O)Nc3ccccc3F)n2)cc1,-3,21,·,0,-18,·
CCCC(=O)OC1=CN(Cc2ccccc2)S(=O)(=O)c2ccccc21,-2,12,·,0,-7,·
C=CCn1c(=O)/c(=C/c2ccc(C)o2)s/c1=C(/C#N)C(=O)c1ccccc1,-6,58*,6%,-1,-3,7
COC(=O)CN1C(=O)C(C)(C)Oc2ccc(C(=O)NC3CCCC3)cc21,-10,4,-5%,-25,-15,1
CCc1ccc(NC(=O)CC2C(=O)N(c3cccc(C)c3)C(=O)N2Cc2cccs2)cc1 (stereo not given),-3,3,·,7,-38*,·
O=C(COC(=O)c1cccc(S(=O)(=O)N2CCCC2)c1)Nc1cccc(Br)c1,·,·,·,2,·,16
